The values below come from PubChem BioAssay (NCI).

The panel holds about 83,000 compounds, 20% with a hit somewhere; the sample as a whole holds those more often.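 Percent growth is the endpoint: 0 to 100 indicates growth inhibition (40 means 60% inhibition), 0 means no net growth, and negative values indicate cell death.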 A number with no mark means an inactive call. Activity calls are given as the source filed them. The calls were made as follows: active = growth percent below 10; inactive = the rest.

What all share (assay): NCI-60 one-dose screen, 48 h (100 = growth as untreated, 0 = no growth, -100 = all killed)
In one assay the test system is EKVX NSCLC. The settings on record: 10 µM unless noted.
For a further assay, the system named is SN12C renal. To be noted: 10 µM unless noted.
Another assay relates to UO-31 renal. The settings on record: 10 µM unless noted.
The subject of a further assay is TK-10 renal. The settings on record: 10 µM unless noted.
The next assay has as its system A498 renal. To be noted: 10 µM unless noted.
A further assay relates to CCRF-CEM leukemia. The settings on record: 10 µM unless noted.
The subject of another assay is MOLT-4 leukemia. To be noted: 10 µM unless noted.
Another assay has as its system SR leukemia. The settings on record: 10 µM unless noted.
Another assay has as its system RPMI-8226 leukemia. To be noted: 10 µM unless noted.
In another assay the test system is OVCAR-8 ovarian. The settings on record: 10 µM unless noted.
The next assay deals with OVCAR-5 ovarian. To be noted: 10 µM unless noted.
The subject of a further assay is OVCAR-4 ovarian. To be noted: 10 µM unless noted.
A further assay deals with SK-OV-3 ovarian. To be noted: 10 µM unless noted.
Another assay deals with IGROV1 ovarian. To be noted: 10 µM unless noted.
For a further assay, the system named is OVCAR-3 ovarian. To be noted: 10 µM unless noted.
For another assay, the system named is HS 578T breast. The settings on record: 10 µM unless noted.
The subject of a further assay is NCI/ADR-RES ovarian. To be noted: 10 µM unless noted.
The test system of a further assay is ACHN renal. The settings on record: 10 µM unless noted.
A further assay concerns CAKI-1 renal. The settings on record: 10 µM.

On to `NS(=O)(=O)c1ccc(Nc2nc(O)c(/C=C3\C=Nc4ccccc43)s2)cc1`, for which the growth in the assay with EKVX NSCLC was 98.2%; with SN12C renal it was 91.1%; in the assay with UO-31 renal, 70.7%; with TK-10 renal, 112%; with A498 renal, 106%; with CCRF-CEM leukemia it was 85.6%. Moreover, the growth in the assay with MOLT-4 leukemia is 95.4%; in the assay with SR leukemia, 99.2%; in the assay on RPMI-8226 leukemia, 95%; in the assay on OVCAR-8 ovarian, 94.5%; with OVCAR-5 ovarian it was 111%; with OVCAR-4 ovarian it was 125%. Also, the growth in the assay on SK-OV-3 ovarian is 102%; in the assay on IGROV1 ovarian, 92.5%; in the assay on OVCAR-3 ovarian, 102%; in the assay with HS 578T breast, 87.5%; in the assay with NCI/ADR-RES ovarian, 101%.

For the compound `C=C1C(=O)O[C@H]2[C@H]1CC/C(C(=O)Nc1ccc(OC)c(C(N)=O)c1O)=C\CC[C@@]1(C)O[C@@H]21`, the growth with EKVX NSCLC was 73.4%; with SN12C renal, 61.1%; in the assay on UO-31 renal, 37.8%; with TK-10 renal it was 22.6%; in the assay on A498 renal it was 78.3%; with CCRF-CEM leukemia it was 3.64% (active). The growth in the assay with MOLT-4 leukemia was 13.9%; with SR leukemia, 22.3%; in the assay on RPMI-8226 leukemia it was 70.8%; in the assay on OVCAR-8 ovarian, 68.2%; with OVCAR-5 ovarian it was 75.1%; with OVCAR-4 ovarian it was 67.2%. The growth was 80.7% in the assay with SK-OV-3 ovarian; 55.5% with IGROV1 ovarian; 25.4% in the assay with OVCAR-3 ovarian; 77.4% in the assay on HS 578T breast; 92.5% in the assay with NCI/ADR-RES ovarian.

In the case of `CC(=O)N[C@@H](CNC(=O)c1cc(NC(=O)c2cc(NC(=O)c3cc(NC(=O)c4nccn4C)cn3C)cn2C)cn1C)CC(=O)Nc1cn(C)c(C(=O)Nc2cc(C(=O)Nc3cc(C(=O)Nc4cc(C(=O)NCCCN(C)CCCNC(=O)c5cccc(C(=O)O)c5)n(C)c4)n(C)c3)n(C)c2)n1`, the growth in the assay with EKVX NSCLC was 102%; with SN12C renal, 100%; in the assay on UO-31 renal, 77.1%; in the assay with TK-10 renal, 93.1%; in the assay on ACHN renal, 75.1%; with A498 renal, 92.9%. Further, the growth in the assay on CCRF-CEM leukemia is 103%; in the assay with MOLT-4 leukemia, 120%; in the assay on SR leukemia, 77.2%; in the assay on RPMI-8226 leukemia it was 105%; in the assay on OVCAR-8 ovarian, 96%; in the assay on OVCAR-5 ovarian, 121%. Also, the growth with OVCAR-4 ovarian was 64%; in the assay on SK-OV-3 ovarian, 115%; with IGROV1 ovarian, 113%; in the assay on OVCAR-3 ovarian, 102%; in the assay with NCI/ADR-RES ovarian, 87.4%.

Turning to `NN=C(c1ccc(Cl)cc1)c1ccc(Cl)cc1`, the growth was 108% in the assay with EKVX NSCLC; 105% in the assay on SN12C renal; 81.8% in the assay with UO-31 renal; 110% in the assay with TK-10 renal; 101% in the assay on ACHN renal; 96% with A498 renal. Further, the growth is 89.3% in the assay on CCRF-CEM leukemia; 97.8% in the assay on MOLT-4 leukemia; 104% in the assay on SR leukemia; 102% with RPMI-8226 leukemia; 104% in the assay with OVCAR-8 ovarian; 95% in the assay with OVCAR-5 ovarian. Besides, the growth is 103% in the assay with OVCAR-4 ovarian; 105% with SK-OV-3 ovarian; 119% with IGROV1 ovarian; 107% in the assay with OVCAR-3 ovarian; 108% in the assay on NCI/ADR-RES ovarian.

As for `Clc1ccc2c(c1)nnn1c3ncccc3c(Br)c21`, the growth with EKVX NSCLC was 29.2%; with UO-31 renal, 58.9%; in the assay on TK-10 renal it was 78.8%; with ACHN renal, 78.4%; with A498 renal, 70.5%; with CCRF-CEM leukemia, 86.4%. The growth in the assay with MOLT-4 leukemia was 115%; in the assay with RPMI-8226 leukemia, 83.2%; in the assay on OVCAR-8 ovarian it was 71.9%; with OVCAR-5 ovarian, 101%; in the assay on OVCAR-4 ovarian it was 77.1%; in the assay with SK-OV-3 ovarian, 51.3%. Further, the figures for the growth in the assay with OVCAR-3 ovarian, in the assay with HS 578T breast and in the assay on NCI/ADR-RES ovarian were 70.8%, 16.7% and 85.8%, respectively.

Turning to `C[C@]12CC[C@@H]3c4ccc(O)c(N)c4CC[C@H]3[C@@H]1CC[C@@H]2O`, the growth in the assay with EKVX NSCLC is 78.5%; with SN12C renal it was 105%; in the assay with UO-31 renal, 109%; with TK-10 renal, 135%; in the assay on A498 renal, 96%; in the assay with CCRF-CEM leukemia, 75.9%. The growth in the assay on MOLT-4 leukemia was 80.8%; in the assay with SR leukemia, 98.1%; with OVCAR-8 ovarian, 104%; with OVCAR-5 ovarian, 117%; with OVCAR-4 ovarian, 110%; with SK-OV-3 ovarian, 128%. For the same compound, the growth is 136% in the assay on IGROV1 ovarian, 100% with OVCAR-3 ovarian, 99.2% in the assay with HS 578T breast and 105% in the assay with NCI/ADR-RES ovarian.

Turning to `COc1ccc2c(c1)OC(N(C(C)=O)C(C)=O)=C(C#N)C2c1ccc(F)cc1` (stereo unspecified), the growth was 47.9% with EKVX NSCLC; 51.5% in the assay on SN12C renal; 45.8% in the assay with UO-31 renal; 71.2% in the assay with TK-10 renal; 12.8% in the assay on A498 renal; 10.9% with CCRF-CEM leukemia. Also, the growth in the assay with MOLT-4 leukemia was 28.7%; in the assay with SR leukemia, 12.4%; in the assay with RPMI-8226 leukemia, 3.13% (active); in the assay with OVCAR-8 ovarian, 38.5%; in the assay on OVCAR-5 ovarian it was 65.2%; in the assay on OVCAR-4 ovarian, 81.9%. The growth with SK-OV-3 ovarian was 23.9%; with IGROV1 ovarian, 56.1%; in the assay on OVCAR-3 ovarian it was 11.9%; with HS 578T breast, 23.6%; with NCI/ADR-RES ovarian, 30.6%.

For `NC(=NCCCOc1ccc(F)cc1)Nc1ccc(Cl)c(Cl)c1`, the growth in the assay on EKVX NSCLC was 74.9%; in the assay on UO-31 renal, 51.6%; in the assay on TK-10 renal it was 69%; in the assay with A498 renal, 60.9%; in the assay on CCRF-CEM leukemia it was 60.4%; in the assay on MOLT-4 leukemia it was 36.1%. Besides, the growth is 52.1% in the assay on SR leukemia; 39.1% in the assay with RPMI-8226 leukemia; 88.6% with OVCAR-8 ovarian; 81.5% in the assay on OVCAR-5 ovarian; 59.9% with OVCAR-4 ovarian; 99.8% in the assay with SK-OV-3 ovarian. Moreover, the growth in the assay with IGROV1 ovarian is 45.9%; with OVCAR-3 ovarian, 73.3%; with HS 578T breast, 65.7%; with NCI/ADR-RES ovarian it was 69.9%.

Regarding `CCC(CC(C)C)Nc1ccc(NC(CC)CC(C)C)cc1` (stereo unspecified), the growth with EKVX NSCLC was 81.4%; in the assay with SN12C renal, 96.3%; in the assay on UO-31 renal, 93%; with ACHN renal, 95.3%; in the assay with CAKI-1 renal it was 99.1%; in the assay on A498 renal, 94.1%. Further, the growth in the assay with CCRF-CEM leukemia is 10.4%; in the assay with MOLT-4 leukemia, 34.5%; in the assay with SR leukemia, 48.9%; in the assay with RPMI-8226 leukemia it was -5.42% (active); in the assay with OVCAR-8 ovarian, 87.6%; with OVCAR-5 ovarian, 108%. In addition, the growth in the assay with OVCAR-4 ovarian was 75.8%; in the assay on SK-OV-3 ovarian, 94.4%; with IGROV1 ovarian it was 83.9%; with OVCAR-3 ovarian it was -6.06% (active); in the assay with NCI/ADR-RES ovarian it was 96.6%.

As to `CCn1c(C)nc([N+](=O)[O-])c1Sc1nc(N)nc2nc[nH]c12`, the growth in the assay with EKVX NSCLC was 38.9%; with SN12C renal, 33%; with UO-31 renal, 37.5%; with TK-10 renal, 34.5%; with A498 renal, 57%; in the assay with CCRF-CEM leukemia, 11.8%. Also, the growth was 14.3% with MOLT-4 leukemia; 16.6% in the assay with SR leukemia; 3.41% (active) in the assay on RPMI-8226 leukemia; 24.1% in the assay on OVCAR-8 ovarian; 31.7% in the assay with OVCAR-5 ovarian; 47.4% in the assay on OVCAR-4 ovarian. Moreover, the growth in the assay on SK-OV-3 ovarian was 5.32% (active); with IGROV1 ovarian, 77.5%; with OVCAR-3 ovarian it was 24.5%; with HS 578T breast it was 50.4%; in the assay on NCI/ADR-RES ovarian, 25.5%.
